Test results taken from PubChem BioAssay (EPA / NIEHS).
The source made the active and inactive calls. The calls were made as follows: active = hit-call score of the fitted dose curve at least 0.9, where 1 is the maximum; inactive = score below 0.9.

experiment: APR_HepG2_StressKinase_24hr: Apredica 24-hour HepG2 Assay for Stress Kinase (AID 2282922); settings: HepG2 stress kinase (phospho-c-Jun) imaging, actives raise or lower the signal
Method: APR_HepG2_24hr is a cell-based, multiplexed-readout assay that uses HepG2, a human liver cell line, with measurements taken at 24 hours after chemical dosing in a 384-well plate.APR_HepG2_StressKinase_24hr is one of 10 assay component(s) measured or calculated from the APR_HepG2_24hr assay. It is designed to make measurements of enzyme activity, a form of enzyme reporter, as detected with fluorescence intensity signals by HCS Fluorescent Imaging technology.Data from the assay component APR_HepG2_StressKinase_24hr was analyzed into 1 assay endpoint. This assay endpoint, APR_HepG2_StressKinase_24hr, was analyzed with bidirectional fitting relative to DMSO as the negative control and baseline of activity. Using a type of enzyme reporter, measures of protein for gain or loss-of-signal activity can be used to understand the signaling at the pathway-level as they relate to the gene . Furthermore, this assay endpoint can be referred to as a primary readout, because this assay has produced multiple assay endpoints where this one serves a signaling function. To generalize the intended target to other relatable targets, this assay endpoint is annotated to the cell cycle intended target family, where the subfamily is stress response.
Cells were treated with dimethyl sulfoxide (DMSO) as a solvent control at a final concentration of 0.5% v/v or with compounds in DMSO with a resulting final DMSO concentration of 0.5% v/v. Compound treatment was done at concentrations of 0.39, 0.78, 1.56, 3.12, 6.24, 12.5, 25, 50, 100, and 200 uM in duplicate on each plate. Cells were treated with compounds for 1, 24, or 72 hr. Carbonyl […] m-chloro-phenylhydrazone (CCCP) and taxol were used as positive controls for mitochondrial function and cytoskeletal stability, respectively; DMSO served as the negative control for this experiment. Cells were fixed by the direct addition of 50 uL formaldehyde in Hank's Balanced Salt Solution (HBSS) to a final concentration of 3.7%. After incubation in the fixation medium for 30 min at room temperature (293-298 K), cells were rinsed twice with HBSS and treated with cell permeabilization buffer (16 uL of 0.5% Triton X-100) for 10 min at room temperature (293-298 K) before labeling. For mitochondrial membrane potential and mitochondrial measurements, pre-fixed cells were incubated with 50 uL of MitoTracker Red CMXRos (Invitrogen) at a concentration of 250 nM for 30 min before fixation. In the remaining cases, post-fixed cells were labeled by incubation with a multiplexed mixture of primary antibodies in HBSS for 60 min at room temperature (293-298 K) to detect immunoreactivity of c-Jun (1:500), phospho-histone H3 (1:100), phospho-histone H2A.x (1:200), p53 (1:400), alpha-tubulin (1:200) and Hoechst 33342 (2 ug/mL). Cells were labeled for multiplexed imaging on two separate plates: a) Hoechst 33342, MitoTracker Red, phospho-histone H3, and alpha-tubulin, and b) Hoechst 33342, phospho-histone H2A.x, and c-Jun. A final rinse with HBSS (50 uL) was performed before analysis. The primary and secondary antibodies for the proteins were phospho-histone H3 (rabbit anti-phospho-histone H3 and FITC-donkey anti-rabbit IgG), phospho-histone H2A.x (mouse anti-phospho-histone H2A.x and FITC-donkey anti-mouse IgG), c-Jun (rabbit anti-phospho-c-Jun and Cy3-donkey anti-rabbit IgG), p53 (sheep anti-p53 and Cy5-donkey anti-sheep IgG), alpha-tubulin (mouse anti-alpha-tubulin and Cy5-donkey anti-mouse IgG). These antibodies are available as the CellCiphr HepG2 assay kit (Millipore).Digital images of each well were captured using a Cellomics ArrayScan VTI (Thermo Scientific Cellomics) (0.8 NA objective, 0.63x optical coupler, and XF-93 filter set) at 20x magnification. The images were acquired using the autofocus feature of the ArrayScan instrument, which entails the following steps. First, the camera focuses on channel 1 (Hoechst 33342), where nuclei are identified. Second, a Z offset of 1 um is used for capturing mitochondria (MitoTracker Red). […]

SMILES	outcome	AC50
CN(C)C(=O)Cl	inactive	–
Nc1ccc(Cl)cc1	inactive	–
c1ccc2c(c1)Nc1ccccc1S2	inactive	–
ClC1=C(Cl)C2(Cl)C3C(Cl)C(Cl)CC3C1(Cl)C2(Cl)Cl (stereo not given)	–	96.7 µM (active)
CC(Cl)(Cl)C(=O)O	inactive	–
CCOS(=O)(=O)OCC	inactive	–
O=P(Oc1ccccc1)(Oc1ccccc1)Oc1ccccc1	inactive	–
O=[N+]([O-])c1ccc(Cl)c(Cl)c1	inactive	–
CCOc1ccc(C(C)(C)COCc2cccc(Oc3ccccc3)c2)cc1	inactive	–
Cc1ccc(N)cc1N	inactive	–
Cc1ccc([N+](=O)[O-])cc1C	inactive	–
CC(C)(C)c1ccc(O)cc1	inactive	–
OCC1CO1 (stereo not given)	inactive	–
Cc1cccc(N)c1	inactive	–
ClC(Cl)c1ccccc1	inactive	–
CC(Cc1ccc(OCC(=O)O)cc1)NCC(O)c1csc(C(F)(F)F)n1 (stereo not given)	inactive	–
CCOP(=S)(OCC)SCSCC	inactive	–
O=P1(N(CCCl)CCCl)NCCCO1 (stereo not given)	inactive	–
Cc1ccc(O)cc1C	inactive	–
CCCCc1ccccc1	inactive	–

SMILES	outcome	AC50
CCOC(=O)c1ccccc1C(=O)OCC	inactive	–
[N-]=[N+]=[N-]	inactive	–
CC(C)(C)OOC(C)(C)C	inactive	–
c1ccc(OP(Oc2ccccc2)Oc2ccccc2)cc1	inactive	–
O=C(O)C(Cl)Cl	inactive	–
Nc1ccc2ccccc2c1	inactive	–
CCC1(c2ccccc2)C(=O)N=C(O)NC1=O (stereo not given)	inactive	–
c1cc2c3c(cccc3c1)CC2	inactive	–
CCCCCCCc1ccc(O)cc1	inactive	–
CCCN(CCC)c1c([N+](=O)[O-])cc(C(C)C)cc1[N+](=O)[O-]	inactive	–
CCNc1nc(Cl)nc(NC(C)(C)C)n1	inactive	–
CCC(C)(C)c1ccc(O)cc1	inactive	–
Nc1cc2c3c(c1)C(c1ccccc1)=N[C@@H](NC(=O)c1cccnc1)C(=O)N3CC2	inactive	–
CCCCN(CCCC)SN(C)C(=O)Oc1cccc2c1OC(C)(C)C2	inactive	–
COCCOCCO	inactive	–
O=C(O)C1C(C(=O)O)C2(Cl)C(Cl)=C(Cl)C1(Cl)C2(Cl)Cl (stereo not given)	inactive	–
CCOP(=S)(Oc1ccc([N+](=O)[O-])cc1)c1ccccc1 (stereo not given)	inactive	–
c1nc[nH]n1	inactive	–
CSC(C)(C)C=NO	inactive	–
O=[N+]([O-])c1ccccc1	inactive	–
